# From PubChem BioAssay AID624037 (The Scripps Research Institute Molecular Screening Center, 2012)
# Screen size: about 360,000 compounds; about 700 (0.19%) were called active. This is one part of a sample in which actives are shown more often than they occur. A number with no mark means an inactive call.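 How the source made its calls: active means activation above the run's mean over test compounds plus 3 SD (cut at about 23% in these data); inactive means the rest.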
# Molecular target: Muscarinic acetylcholine receptor M5 (Homo sapiens) (UniProt P08912)
# Experiment: CHRM5 activators raising intracellular calcium – CHO-K1 cells, Fluo-8 calcium fluorescence, primary screen (AID 624037);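 further: signal is peak over basal fluorescence ratio across the kinetic read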
# Settings: CHO-K1 hM5 cells, at 3 µM, hits give high values, 0% DMSO wells, 100% maximal acetylcholine response
# Sequence of Muscarinic acetylcholine receptor M5 (Homo sapiens) (P08912 whole entry, looked up): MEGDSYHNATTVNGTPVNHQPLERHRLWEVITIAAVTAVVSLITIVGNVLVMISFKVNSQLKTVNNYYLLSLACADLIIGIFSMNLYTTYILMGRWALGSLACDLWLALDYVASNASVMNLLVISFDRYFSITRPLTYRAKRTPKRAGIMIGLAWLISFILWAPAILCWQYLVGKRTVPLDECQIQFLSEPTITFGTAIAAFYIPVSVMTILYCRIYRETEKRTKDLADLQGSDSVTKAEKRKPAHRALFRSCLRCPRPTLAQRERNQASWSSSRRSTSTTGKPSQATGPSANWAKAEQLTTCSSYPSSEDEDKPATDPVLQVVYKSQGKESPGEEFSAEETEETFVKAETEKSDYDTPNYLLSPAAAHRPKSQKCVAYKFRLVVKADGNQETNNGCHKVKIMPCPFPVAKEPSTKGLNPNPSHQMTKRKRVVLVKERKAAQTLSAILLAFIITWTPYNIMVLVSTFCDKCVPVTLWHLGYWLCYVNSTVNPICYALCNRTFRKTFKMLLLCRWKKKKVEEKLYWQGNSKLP
row,SMILES,activation
1,O=C(CCCN=C1NS(=O)(=O)c2ccccc21)OCC(=O)c1ccc(F)c(F)c1,37.2% (active)
2,C=CCC(NC(=O)Cc1ccccc1)C(=O)NCCC (centres undefined),1.37%
3,Cc1ccccc1N/C(SCc1ccc(Cl)cc1)=C(/C#N)C(N)=O,-7.05%
4,Cc1ccccc1N(C(=O)Cc1cccs1)C(C(=O)NC1CCCCC1)c1cn(C)nc1C (centres undefined),-1.99%
5,O=C(COc1ccc(F)cc1)N(CC1=CCS(=O)(=O)C1)c1ccccc1,-3.65%
6,CCOC(=O)N1CCN(C(=O)C[C@@H]2C[C@@]3(C(=O)OC)CCCCC=C3N(CCC3=CCCCC3)C2=O)CC1,24% (active)
7,COc1ccc(C)cc1NC(=O)CSc1nnc(CC(=O)Nc2ccccc2F)n1C,-1.92%
8,O=C(CCS(=O)(=O)c1cccc2nonc12)NCCc1ccccc1Cl,-0.36%
9,COc1ccc(CCN2C(=O)c3[nH]nc(-c4ccccc4O)c3C2c2ccc(C)cc2)cc1OC (centres undefined),-2.41%
10,CC(=O)OCCC(C)C,1.99%
11,CCCn1c(=O)c2c(C(F)(F)F)cc(-c3cccs3)nc2n(CCC)c1=O,-2.81%
12,O=C(Cn1cc(C(=O)C2CC2)c2ccccc21)Nc1ccccc1Cl,1.64%
13,CCCCC(=O)NNC(=S)NC(=O)C(c1ccccc1)c1ccccc1,76.2% (active)
14,COC(=O)CSc1snnc1-c1ccc(Cl)c(Cl)c1,-7.41%
15,Cc1nccn1CCCNC(=O)CC1C(=O)NCCN1Cc1ccc(Cl)c(F)c1 (centres undefined),-2.66%
16,COc1ccc(NS(=O)(=O)c2ccc(C)c(C(=O)NNC(=O)c3csc(N4CCOCC4)n3)c2)cc1,-2.51%
17,COc1ccc(N2C(=O)C3C(C2=O)C(C(=O)c2ccccc2)N2CCCC32)cc1 (centres undefined),1.81%
18,Cc1c(NC(=O)COC(=O)/C=C/c2cccc(F)c2)c(=O)n(-c2ccccc2)n1C,0.67%
19,CCC(C)C1(C2CCCC2)NC(=O)NC1=O (centres undefined),-2.24%
20,O=C(NCC12CC3CC(C1)CC(CNC(=O)N1CCCC1)(C3)C2)N1CCCC1,2.96%

row,SMILES,activation
1,COc1ccccc1/C=C/CN1CCC(CO)(Cc2ccccc2)CC1,0.17%
2,COc1cc(OC)c(-n2cc(-c3ccc(Cl)cc3)[nH]c2=O)cc1Cl,42.8% (active)
3,Nc1ccn(C2CC(O)C(CO)O2)c(=O)n1 (centres undefined),10.7%
4,COc1ccc(NC(=O)CN2C(=O)COc3ccc(S(=O)(=O)N4CCOCC4)cc32)c(OC)c1,0.4%
5,Cc1ccc(S(=O)(=O)N2CCCC2CO)cc1 (centres undefined),1.95%
6,Cc1ccc(Cn2c(C)c(C(=O)NCc3ccccc3C(F)(F)F)sc2=O)cc1,-2.26%
7,CC(C)[C@H](NC(=O)N1CC(=O)Nc2ccccc21)C(=O)N[C@@H](Cc1c[nH]c2ccccc12)C(=O)O,1.96%
8,CCN(C(=O)COC(=O)c1cc(NS(=O)(=O)c2ccc(Cl)c([N+](=O)[O-])c2)ccc1O)C1CCCCC1,2.95%
9,COCCN(C(=O)CCC(=O)Nc1ccccn1)C(C(=O)NCCC(C)C)c1ccc(OC)cc1 (centres undefined),-1.86%
10,CCOC(=O)c1sc(NC(=O)CSc2nc(C)cc(C(F)(F)F)n2)c(C#N)c1C,-3.97%
11,CCn1c(-c2ccoc2C)n[nH]c1=S,-2.69%
12,COc1ccc(C(C[N+](=O)[O-])n2nc(C)cc2C)cc1 (centres undefined),1.97%
13,COc1ccc(-c2n[nH]c(C)c2-c2ccc(OC)c(OC)c2)c(O)c1,29.1% (active)
14,CCOC(=O)[C@]12CCCC=C1N(CCC1=CCCCC1)C(=O)[C@H](CC(=O)N1CCCCC1)C2,2.91%
15,COc1ccc(-n2c(C)csc2=S)cc1,-0.99%
16,CSCCC(NC(=O)COc1ccccc1)C(=O)N(C)CC(=O)Nc1ccc(C)cc1 (centres undefined),0.98%
17,Nc1ccc2nc3c(=O)[nH]c(=S)[nH]c3nc2c1,13.3%
18,C[C@H]1COC(=O)[C@H](CC(=O)OC(C)(C)C)C/C=C\C[C@@H](CC(=O)N[C@H](CO)Cc2ccccc2)C(=O)N1,0.74%
19,CCC1(C(=O)c2ccccc2)C(c2cccc([N+](=O)[O-])c2)C1(C(=O)OC)C(=O)OC (centres undefined),-4.52%
20,CCCCCCSc1nsc(N)n1,-2.92%

row,SMILES,activation
1,O=C(COc1ccc([N+](=O)[O-])cc1Cl)Nn1cnnc1,-0.29%
2,COc1ccc(Cl)cc1NC(=O)CCS(=O)(=O)c1cc2c(cc1C)NC(=O)CO2,38% (active)
3,CCC(C(=O)Nc1ccc(C(C)C)cc1)c1ccccc1 (centres undefined),35.8% (active)
4,CCn1c(C(C)C)n[nH]c1=S,1.36%
5,CCNC(=O)C1(C)CCCN(Cc2noc(-c3ccccc3OC)n2)C1 (centres undefined),1.13%
6,COc1ccc(CCNC(=S)N2CCN(S(=O)(=O)c3ccc(F)cc3)CC2)cc1,-3.34%
7,C[C@@H]1CN([C@@H](C)CO)S(=O)(=O)c2ccc(-c3ccc(C(=O)N(C)C)cc3)cc2O[C@@H]1CN(C)Cc1ccccc1C(=O)O,-0.69%
8,CCc1ccc(NC(=O)C(C)OC(=O)/C=C/c2cccc([N+](=O)[O-])c2)cc1 (centres undefined),-0.62%
9,CC1=CC2=NC(=O)/C(=C/c3coc4ccccc4c3=O)C(=N)N2O1,38.9% (active)
10,CC(C)C[C@H]1CNC(=S)N1C[C@H]1CCCN1C[C@H](Cc1ccc(O)cc1)N1C[C@H](Cc2ccc(O)cc2)N(CC2CCCCC2)C1=S,-1.54%
11,C/C(=C/C(=O)N1CCN(C)CC1)C(=O)O,-1.65%
12,C[C@@H]1CN([C@H](C)CO)S(=O)(=O)c2ccc(C#CC3CCCCC3)cc2O[C@H]1CN(C)C(=O)Cc1ccncc1,1.87%
13,CC(=O)C[C@@H]1OC[C@H](CO)N1S(=O)(=O)c1ccc(C)cc1,4.39%
14,Cc1cc(=O)oc2c3c(cc(OCC(=O)NCCC(=O)N[C@@H](C)C(=O)O)c12)OC(C)(C)CC3,-2.41%
15,CC(C)C[C@H](NC(=O)NCCc1ccc(Cl)cc1)C(=O)O,-0.97%
16,Cc1ccc(CNC(=O)C(=O)c2cn(CC(=O)N3CCOCC3)c3ccccc23)cc1,-1.51%
17,COc1cc(/C=C2/SC(=S)N(Cc3ccccc3)C2=O)cc(OC)c1O,24.1% (active)
18,CC12CN3CC(C)(CN(C1)C3c1ccc(Cl)cc1Cl)C2=O (centres undefined),0.42%
19,Oc1ccc(CNc2ccccc2O)cc1,3.67%
